Molecules are shown by their SMILES. Inconclusive results are not listed. Activity calls are given as the source filed them. The call rests on the fitted dose curve; in most records, active means well fitted curve in the direction sought with a large enough effect; inconclusive means small, poorly fitted or top-dose-only effect, or another doubt; inactive means no such curve, though single readings can be large; an effect the other way counts as inactive or inconclusive.

Assay [1] in a line: Quantitative High-Throughput drug screen in 47 multiple myeloma cell lines against the NCATS MIPE library collection: Karpas620_DSMZ cell viability assay (AID 1918959). Further: nearly all actives have a fitted effect of over 30% in size. The essentials: (§1)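 Luminescent ATP measurement with CellTiter-Glo gives viability, scaled between DMSO-only wells (100%) and media-only wells (0%). Cells, 500 per well, faced library compounds for 48 hours at 37C.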

The nature of assay [2]: Quantitative High-Throughput drug screen in 47 multiple myeloma cell lines against the NCATS MIPE library collection: KMM1_JCRB cell viability assay (AID 1918960). Further: nearly all actives have a fitted effect of over 30% in size. A digest of the protocol:
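Myeloma cells at 500 per well in 1536-well format treated with MIPE 4.0 library by pin transfer for 48 h at 37C, 5% CO2. Viability from ATP luminescence (CellTiter-Glo), normalized to DMSO (100%) and media-only (0%) wells.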

A short description of assay [3]: Quantitative High-Throughput drug screen in 47 multiple myeloma cell lines against the NCATS MIPE library collection: Karpas417_ECACC cell viability assay (AID 1918961). The note with it: Karpas417 myeloma viability, CellTiter-Glo ATP luminescence, 48 h; viability (% of DMSO): at 45.8 µM (top of the series). The essentials:
(§2)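 Steps: seed 500 cells per well; pin-transfer MIPE 4.0 library; incubate 48 h at 37C, 5% CO2, humidified; add CellTiter-Glo, 5 min room temperature; read luminescence.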

Assay [4] is described as follows: Quantitative High-Throughput drug screen in 47 multiple myeloma cell lines against the NCATS MIPE library collection: KMS12PE_JCRB cell viability assay (AID 1918972). Further: nearly all actives have a fitted effect of over 30% in size. A digest of the protocol:
as §2

Assay [5] is described as follows: Quantitative High-Throughput drug screen in 47 multiple myeloma cell lines against the NCATS MIPE library collection: KMS20_JCRB cell viability assay (AID 1918973). Further: nearly all actives have a fitted effect of over 45% in size. The essentials:
(§3)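 CellTiter-Glo luminescence (ATP) after 48 h compound exposure, 37C/5% CO2; 500 cells/well; MIPE 4.0 approved/investigational drugs pinned in; DMSO = 100%, media only = 0% viability.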

Assay [6] in a line: Quantitative High-Throughput drug screen in 47 multiple myeloma cell lines against the NCATS MIPE library collection: OCIMY1_PLB cell viability assay (AID 1918979). Further: nearly all actives have a fitted effect of over 35% in size. A digest of the protocol:
(§4)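 Inhibition of viability over 48 h was scored by ATP content (CellTiter-Glo) in 500-cell wells. Zero and full viability were defined by media-only and DMSO-only wells.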

Assay [7] in a line: Quantitative High-Throughput drug screen in 47 multiple myeloma cell lines against the NCATS MIPE library collection: KHM11_PLB cell viability assay (AID 1918962). Further: nearly all actives have a fitted effect of over 35% in size. The essentials:
as §1

The nature of assay [8]: Quantitative High-Throughput drug screen in 47 multiple myeloma cell lines against the NCATS MIPE library collection: JIM3_ECACC cell viability assay (AID 1918963; further: nearly all actives have a fitted effect of over 35% in size). The essentials: as §1
Assay [9] in a line: Quantitative High-Throughput drug screen in 47 multiple myeloma cell lines against the NCATS MIPE library collection: JIM1_ECACC cell viability assay (AID 1918964). A digest of the protocol: as §3
Assay [10] is described as follows: Quantitative High-Throughput drug screen in 47 multiple myeloma cell lines against the NCATS MIPE library collection: INA6_PLB cell viability assay (AID 1918965; further: nearly all actives have a fitted effect of over 55% in size). A digest of the protocol: as §2
The nature of assay [11]: Quantitative High-Throughput drug screen in 47 multiple myeloma cell lines against the NCATS MIPE library collection: JJN3_DSMZ cell viability assay (AID 1918966; further: nearly all actives have a fitted effect of over 50% in size). The essentials: as §3
Assay [12] in a line: Quantitative High-Throughput drug screen in 47 multiple myeloma cell lines against the NCATS MIPE library collection: H1112_PLB cell viability assay (AID 1918967; further: nearly all actives have a fitted effect of over 30% in size). The essentials:
as §3

The nature of assay [13]: Quantitative High-Throughput drug screen in 47 multiple myeloma cell lines against the NCATS MIPE library collection: Karpas25_ECACC cell viability assay (AID 1918968; further: nearly all actives have a fitted effect of over 35% in size). A digest of the protocol:
as §3

Assay [14] is described as follows: Quantitative High-Throughput drug screen in 47 multiple myeloma cell lines against the NCATS MIPE library collection: KMS27_JCRB cell viability assay (AID 1918970). Further: nearly all actives have a fitted effect of over 30% in size. The conditions noted are these: KMS27 myeloma cells, CellTiter-Glo ATP viability, 48 h; viability (% of DMSO): at 45.8 µM (top of the series). A digest of the protocol: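 Each line is seeded at 500 cells per well and treated with library compounds for 48 hours under 37 °C, 5% CO2. CellTiter-Glo is then added for 5 min at room temperature before median relative luminescence is recorded.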

Assay [15] in a line: Quantitative High-Throughput drug screen in 47 multiple myeloma cell lines against the NCATS MIPE library collection: KMS12BM_JCRB cell viability assay (AID 1918971). Further: nearly all actives have a fitted effect of over 35% in size. The essentials:
(§5)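 Inhibition of cell viability is measured here. Each line was plated at 500 cells per well, treated with MIPE 4.0 drugs, kept 48 hours at 37C, then assayed for ATP content by CellTiter-Glo luminescence.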

The nature of assay [16]: Quantitative High-Throughput drug screen in 47 multiple myeloma cell lines against the NCATS MIPE library collection: KMS26_JCRB cell viability assay (AID 1918975). Further: nearly all actives have a fitted effect of over 45% in size. The essentials:
as §5

A short description of assay [17]: Quantitative High-Throughput drug screen in 47 multiple myeloma cell lines against the NCATS MIPE library collection: MMM1_PLB cell viability assay (AID 1918976). Further: nearly all actives have a fitted effect of over 35% in size. A digest of the protocol:
as §4

The nature of assay [18]: Quantitative High-Throughput drug screen in 47 multiple myeloma cell lines against the NCATS MIPE library collection: MOLP8_DSMZ cell viability assay (AID 1918977). Further: nearly all actives have a fitted effect of over 45% in size. The essentials: as §4
Assay [19] in a line: Quantitative High-Throughput drug screen in 47 multiple myeloma cell lines against the NCATS MIPE library collection: NCIH929_DSMZ cell viability assay (AID 1918978). Further: nearly all actives have a fitted effect of over 35% in size. The essentials:
as §4
Potency means the concentration at half of the fitted maximal effect.

On to `O=C(Nc1ccc(Oc2ccnc3[nH]ccc23)c(F)c1)c1cccn(-c2ccc(F)cc2)c1=O`, for which the Potency result in assay [1], in assay [4], in [5] and in assay [6] was “inactive” each time. The Potency in assay [2] was 2640 nM (active); in assay [3], 4.7 nM (active).

For `Cc1ccc2nc(NCCN)c3ncc(C)n3c2c1`, the Potency in assay [1] is 11800 nM (active); in [2] it was 7430 nM (active); in [7], 2640 nM (active); in assay [8], 8330 nM (active); in assay [9], 3320 nM (active); in [10] it was 5900 nM (active). Further, the Potency in [11] was 1660 nM (active); in [12], 4690 nM (active); in assay [13], 9350 nM (active); in [14] it was 6620 nM (active); in assay [15], 3720 nM (active); in assay [4], 9350 nM (active). In addition, the Potency was 6620 nM (active) in [5]; 2640 nM (active) in [16]; 2640 nM (active) in assay [17]; 4180 nM (active) in assay [18]; 5900 nM (active) in assay [19]; 14800 nM (active) in assay [6].

With `COC(=O)[C@@H]1CC2=CC(=O)CC[C@]2(C)[C@@]23O[C@@H]2C[C@@]2(C)[C@H](CC[C@@]24CCC(=O)O4)[C@@H]13`, the Potency entry in assay [1], in [2], in [7], in assay [8], in [9] and in [10] was “inactive” each time. In addition, the Potency result in assay [12], in assay [13], in assay [14], in [4], in assay [5] and in assay [18] was “inactive” each time. Also, the Potency entry in [19] and in assay [6] was “inactive” throughout.

In the case of `CCC(C=C[C@@H]1OC(=O)C=C[C@H]1C)=C[C@H](C)CC=CC(C)=C[C@@H](C)C(=O)[C@@H](C)[C@H](O)[C@@H](C)CC(C)=CC(=O)O`, the Potency was 12.4 nM (active) in [1]; 22 nM (active) in [2]; 43.9 nM (active) in [7]; 34.9 nM (active) in assay [8]; 15.6 nM (active) in assay [9]; 15.6 nM (active) in assay [10]. For the same compound, the Potency in [12] was 39.2 nM (active); in [13], 19.6 nM (active); in assay [14] it was 9.8 nM (active); in assay [15], 19.6 nM (active); in assay [4], 19.6 nM (active); in assay [5], 8.8 nM (active). Moreover, the Potency in assay [16] is 31.1 nM (active); in assay [17], 27.7 nM (active); in assay [18], 19.6 nM (active); in assay [19], 19.6 nM (active).

On to `C=CC[C@@H]1C=C(C)C[C@H](C)C[C@H](OC)[C@H]2O[C@@](O)(C(=O)C(=O)N3CCCC[C@H]3C(=O)O[C@H](C(C)=C[C@@H]3CC[C@H](O)[C@H](OC)C3)[C@@H](C)[C@@H](O)CC1=O)[C@@H](C)C[C@@H]2OC`, for which the Potency in assay [1] was 1480 nM (active); in assay [2], 2090 nM (active); in assay [7], 2640 nM (active); in [8] it was 3720 nM (active); in [9] it was 1180 nM (active); in [10], 935 nM (active). The Potency is 3320 nM (active) in assay [12]; 2960 nM (active) in [13]; 743 nM (active) in assay [14]; 1480 nM (active) in assay [15]; 1870 nM (active) in [4]; 935 nM (active) in assay [16]. The Potency in assay [17] is 3320 nM (active); in [18], 1320 nM (active); in [6], 2640 nM (active).

These data come from PubChem BioAssay (NCATS).
